From ChEMBL document CHEMBL1157539, “Thousands of chemical starting points for antimalarial lead identification” (Nature, 2010) come the findings set out here.

What all share (type): functional
Assay [1] relates to Plasmodium falciparum. The experiment in a line: GSK_TCMDC: Inhibition of Plasmodium falciparum 3D7 in whole red blood cells, using parasite LDH activity as an index of growth. Test compounds present at 2uM.
In assay [2] the test system is Plasmodium falciparum. Put plainly: GSK_TCMDC: Inhibition of Plasmodium falciparum Dd2 in whole red blood cells, using parasite LDH activity as an index of growth. Test compounds present at 2uM.
Another assay concerns HepG2. Put plainly: GSK_TCMDC: Percent inhibition of human HepG2 cell line. Test compounds present at 10uM.

Consider `O=C(N[C@@H](Cc1ccccc1)C(=O)NCCN1CCCCC1)c1ccc(O)c(-c2cccc(C(F)(F)F)c2)c1`, for which the Inhibition in the assay with Plasmodium falciparum [1] amounted to 92%; in the assay with Plasmodium falciparum [2], 3%; in the assay with HepG2, 0%.
Taken in the same sequence, the figures for `Cc1cccc2nc(-c3ccc(-c4cccc(CNCCN(C)C)c4)cc3)[nH]c12.O=C(O)C(F)(F)F` were 100%, 98% and 6%.
Taken in the same sequence, the figures for `CC(C)CCNC(=N)c1ccc(OCCCCCOc2ccc(C(=N)NCCC(C)C)cc2)cc1.Cl` were 98%, 94% and 5%.
On the same counts, the results for `COc1ccc2nccc([C@@H](O)CN3CCC(NCc4ccc5nc[nH]c(=O)c5c4)CC3)c2c1.O=C(O)C(=O)O` are 99%, 4% and 12%.
With `Cc1cccc2nc(-c3cccc(-c4cccc(NC(=O)CN5CCN(C)CC5)c4)c3)[nH]c12`, the Inhibition in the assay with Plasmodium falciparum [1] is 100%; in the assay on Plasmodium falciparum [2], 99%; in the assay on HepG2, 76%.
For the compound `CN1CCN(c2cc(NC(=O)Nc3cccc(Cl)c3Cl)ccc2Cl)CC1.Cl`, the Inhibition came to 100% with Plasmodium falciparum [1], 21% in the assay with Plasmodium falciparum [2] and 2% with HepG2.
Taken in the same sequence, the figures for `N#Cc1ccc(-c2nc3c(N4CCCC4)cccc3n2CCNCc2ccccc2)cc1.O=C(O)C(F)(F)F` were 100%, 99% and 2%.
For the compound `CCCNCc1ccc(-c2ccc(CNC3Cc4ccccc4C3)cc2)nc1.O=C(O)C(F)(F)F`, the Inhibition was 97% in the assay on Plasmodium falciparum [1], 32% in the assay on Plasmodium falciparum [2] and 23% with HepG2.
On the same counts, the results for `O=S(=O)(Nc1cccc(CCN2CCCCC2CCN2CCCC2)c1)c1ccc2ccccc2c1` (stereo not drawn) are 91%, 40% and 22%.
Taken in the same sequence, the figures for `O=C(Cn1c(SCc2cccc(F)c2F)cc(=O)c2ccccc21)N(CCCn1ccnc1)Cc1ccc(-c2ccc(C(F)(F)F)cc2)cc1` were 99%, 99% and 21%.
Taken in the same sequence, the figures for `Cc1n[nH]c2ccc(-c3cc(OC[C@@H](N)Cc4ccccc4)cnc3-c3ccccc3OCc3cccc(F)c3)cc12.O=C(O)C(F)(F)F` were 91%, 91% and 55%.
On to `CNC(=O)C(NC(=O)c1ccccc1C(=O)OC)c1ccccc1` (stereo not drawn), for which the Inhibition stood at 96% in the assay on Plasmodium falciparum [1], 2% in the assay with Plasmodium falciparum [2] and 4% with HepG2.
Taken in the same sequence, the figures for `Cl.O=C(NCCCCN1CCC(O)(c2ccc3c(c2)OCO3)CC1)c1ccc(NC(=O)c2ccc(Cl)cc2)cc1` were 86%, 6% and 15%.
Taken in the same sequence, the figures for `COc1ccc(Nc2ccnc3cc(Cl)ccc23)cc1OC` were 100%, 91% and 36%.
For `O=C(NCc1cccs1)[C@H](Cc1ccccc1)Nc1ccnc(NCCc2ccccc2)n1.O=C(O)C(F)(F)F`, the Inhibition in the assay on Plasmodium falciparum [1] is given as 85%; with Plasmodium falciparum [2] it was 59%; in the assay on HepG2 it was 0%.
On the same counts, the results for `CCN1C(=O)N(CCC(C)C)C2(CCN(Cc3ccc(OC)cc3O)CC2)C1=O` are 89%, 77% and 13%.
On the same counts, the results for `CN1CCN(Cc2cc3cc(NC(=O)/C=C/c4cccc(Cl)c4)ccc3s2)CC1.Cl` are 100%, 72% and 54%.
Consider `CCn1c(-c2nonc2N)nc2c(-c3cccc(NC(=O)Nc4cccc(C#N)c4)c3)ncc(OCCCN)c21.O=C(O)C(F)(F)F`, for which the results for the Inhibition in the assay with Plasmodium falciparum [1], in the assay with Plasmodium falciparum [2] and in the assay with HepG2 were 92%, 80% and 37%, respectively.
Take `Cc1cc(=NN=Cc2ccc(Cl)cc2)c2cccc(C)c2[nH]1`: the results for the Inhibition in the assay with Plasmodium falciparum [1], in the assay with Plasmodium falciparum [2] and in the assay with HepG2 were 100%, 47% and 0%, respectively.
Taken in the same sequence, the figures for `CN1CCN(c2ccc(Nc3ccnc4ccc(-c5ccccc5)cc34)cc2)CC1` were 100%, 100% and 20%.
As to `Cc1cccc2nc(-c3cccc(-c4cccc(NC(=O)CCc5c[nH]cn5)c4)c3)[nH]c12`, the Inhibition with Plasmodium falciparum [1] is 100%; in the assay on Plasmodium falciparum [2], 86%; in the assay with HepG2 it was 16%.
In the case of `COc1cc2nc(N3CCC(CNC(=O)c4ccc(-c5ccccc5)cc4)CC3)nc(N)c2cc1OC`, the Inhibition with Plasmodium falciparum [1] was determined as 93%; in the assay with Plasmodium falciparum [2], 92%; in the assay on HepG2, 11%.
Regarding `Cc1cc(-c2cnc(N)c(-c3ccc(N4CCN(C)CC4)cc3)c2)cc(C)c1O`, the Inhibition in the assay with Plasmodium falciparum [1] worked out at 100%; with Plasmodium falciparum [2] it was 99%; in the assay on HepG2, 3%.
On the same counts, the results for `COc1cc2c(cc1C(F)(F)F)N(C(=O)Nc1cc(F)cc(-c3cncnc3)c1)CC2` are 97%, 52% and 15%.
Take `COc1ccc(NC(=O)CCNc2cc(C)nc(NCCOc3ccccc3)n2)cc1.O=C(O)C(F)(F)F`: the Inhibition was 96% in the assay with Plasmodium falciparum [1], 2% in the assay on Plasmodium falciparum [2] and 0% in the assay with HepG2.
On to `Cl.Cl.N=C(N)Nc1ccc(Cc2ccc(NC(=N)N)cc2)cc1`, for which the values for the Inhibition with Plasmodium falciparum [1], in the assay on Plasmodium falciparum [2] and in the assay on HepG2 were 93%, 94% and 35%, respectively.
On the same counts, the results for `COc1cc(Nc2nccc(N3CCC(NC(=O)C4COc5ccccc5O4)C3)n2)cc(OC)c1OC` (stereo not drawn) are 90%, 58% and 5%.
Consider `CN(CC(=O)Nc1ccc(F)c(F)c1F)c1ncnc2sc(-c3ccccc3)cc12`, for which the figures for the Inhibition in the assay with Plasmodium falciparum [1], in the assay on Plasmodium falciparum [2] and in the assay on HepG2 were 95%, 34% and 0%, respectively.
Regarding `CCN(CCC1(c2ccc(Cl)c(Cl)c2)CN(C(=O)c2cc(OC)c(OC)c(OC)c2)CCO1)C1CC2c3ccccc3CC21` (stereo not drawn), the Inhibition with Plasmodium falciparum [1] turned out to be 80%; in the assay on Plasmodium falciparum [2], 65%; with HepG2, 26%.
On the same counts, the results for `O=C(Nc1cccc(F)c1)N1CCC(NS(=O)(=O)c2ccc(Br)cc2)CC1` are 93%, 23% and 4%.
On the same counts, the results for `CN(C)Cc1ccc(-c2ccc3c(Nc4ccc(Oc5ccccc5)cc4)ccnc3c2)o1` are 100%, 100% and 10%.
`CCNc1cc(C(=O)N[C@@H](Cc2ccccc2)[C@H](O)CNC2CCCCC2)cc(N2CCCCS2(=O)=O)c1`: the values for the Inhibition in the assay with Plasmodium falciparum [1], in the assay with Plasmodium falciparum [2] and in the assay with HepG2 were 99%, 98% and 11%, respectively.
On the same counts, the results for `COc1ccc(Cl)cc1N1CCN(CCCNC(=O)c2ccc(-c3nc4cc(Cl)c(F)cc4[nH]3)s2)CC1` are 100%, 98% and 12%.
For `COc1ccccc1CNC(=O)C(=O)Nc1c(-c2ccccc2)[nH]c2ccccc12`, the Inhibition turned out to be 99% with Plasmodium falciparum [1], 91% in the assay on Plasmodium falciparum [2] and 0% in the assay with HepG2.
`Cc1sc(N2CCN(C)CC2)nc1C(=O)Nc1ccc(F)cc1C(F)(F)F.O=C(O)C(F)(F)F`: the Inhibition is 92% in the assay on Plasmodium falciparum [1], 63% in the assay on Plasmodium falciparum [2] and 7% in the assay with HepG2.
Taken in the same sequence, the figures for `Br.Oc1cccc(CCNCCCCCCNCCc2ccc(Cl)cc2)c1` were 96%, 0% and 23%.
On the same counts, the results for `O=C(Nc1ccc(C(F)(F)F)cc1)NC1CCN(c2ccnc3ccccc23)C1.O=C(O)C(F)(F)F` (stereo not drawn) are 100%, 89% and 13%.
Taken in the same sequence, the figures for `COc1ccc2nccc([C@@H](O)CN3CCC(NC(=O)c4ccc(Cl)c(Cl)c4)CC3)c2c1` were 96%, 57% and 21%.
In the case of `O=C(NCCCCN1CCC(c2ccc3c(c2OCCN2CCCC2=O)CCCC3)CC1)c1ccc(-c2ccc(C(F)(F)F)cc2)cc1`, the figures for the Inhibition in the assay with Plasmodium falciparum [1], in the assay with Plasmodium falciparum [2] and in the assay with HepG2 were 88%, 1% and 56%, respectively.
For the compound `CCN1C(=O)C(CC(=O)Nc2cccc(Cl)c2)N(Cc2ccc(OC)c(OC)c2)C1=S` (stereo not drawn), the Inhibition was 100% in the assay on Plasmodium falciparum [1], 68% in the assay with Plasmodium falciparum [2] and 13% in the assay on HepG2.
For the compound `Cc1c(C)c2c(c(C)c1O)CC[C@@](C)(C(=O)N1CCC(CCN3CCC(c4c[nH]c5ccccc45)CC3)CC1)O2`, the Inhibition in the assay on Plasmodium falciparum [1] came out at 98%; in the assay with Plasmodium falciparum [2] it was 91%; in the assay on HepG2, 37%.
On the same counts, the results for `Cc1c(C)n(C2CCCC2)c2ncnc(OC3CCN(CC(=O)NC4CC4)CC3)c12` are 95%, 92% and 13%.
Take `Cc1cccc2nc(-c3ccc(-c4cccc(CNCCCN5CCCC5=O)c4)cc3)[nH]c12.O=C(O)C(F)(F)F`: the Inhibition in the assay with Plasmodium falciparum [1] is reported as 96%; with Plasmodium falciparum [2] it was 3%; with HepG2, 6%.
As to `COCCCNC(=N)c1ccc(NC(=O)c2ccc(C(=O)Nc3ccc(C(=N)NCCCOC)cc3)cc2)cc1.Cl`, the Inhibition stood at 100% with Plasmodium falciparum [1], 99% in the assay on Plasmodium falciparum [2] and 33% with HepG2.
Regarding `O=C(Nc1ccc(Cl)c(Cl)c1)Nc1ccc(F)c([N+](=O)[O-])c1`, the Inhibition in the assay with Plasmodium falciparum [1] amounted to 100%; in the assay on Plasmodium falciparum [2], 96%; in the assay on HepG2 it was 49%.
For `CN1CCCc2ccc(NC(=O)Nc3ccc(-c4ccccc4)cc3)cc2C1`, the Inhibition was determined as 97% in the assay on Plasmodium falciparum [1], 47% in the assay on Plasmodium falciparum [2] and 23% in the assay on HepG2.
As to `COc1cc(CNc2ccc(N3CCCC3)cc2)cc(Cl)c1OC`, the Inhibition is reported as 100% in the assay with Plasmodium falciparum [1], 94% with Plasmodium falciparum [2] and 41% with HepG2.
Taken in the same sequence, the figures for `Nc1ncc(-c2cccc(CCN3CCOCC3)c2)cc1-c1nc2cc(Br)ccc2[nH]1.O=C(O)C(F)(F)F` were 100%, 98% and 60%.
On the same counts, the results for `COc1ccc(Oc2ccc(-c3c(O)cc(C)nc3C)cc2)cc1` are 93%, 88% and 0%.
On the same counts, the results for `CC12CCC(=O)N1C(C(=O)Nc1cccc(C(=O)Nc3cccc(C(F)(F)F)c3)c1)CS2` (stereo not drawn) are 92%, 89% and 6%.
Turning to `CCCN(CC1CC1)c1ncc(-c2ccccc2CNCc2ccccc2O)cn1`, the Inhibition in the assay on Plasmodium falciparum [1] is listed as 100%; in the assay on Plasmodium falciparum [2], 98%; with HepG2 it was 4%.
On to `O=C(Nc1ccc2c(c1)CCC2)c1ccc(CN2CCCN(Cc3cccc(O)c3)CC2)cc1.O=C(O)C(F)(F)F`, for which the Inhibition came out at 88% with Plasmodium falciparum [1], 46% with Plasmodium falciparum [2] and 45% in the assay with HepG2.
Taken in the same sequence, the figures for `CS(=O)(=O)c1ccc(Nc2ncc(-c3ccc(S(C)(=O)=O)cc3)c(OCC(F)(F)F)n2)cc1` were 97%, 98% and 0%.
For `[O-][s+]1nc(NCCCN(Cc2cccs2)c2ccccn2)c(NCc2ccccc2)n1` (stereo not drawn), the Inhibition with Plasmodium falciparum [1] stood at 92%; in the assay on Plasmodium falciparum [2] it was 25%; in the assay with HepG2, 10%.
Consider `CN(CCCNCc1ccc2ccccc2c1)CCCNCc1ccc2ccccc2c1.Cl`, for which the results for the Inhibition in the assay with Plasmodium falciparum [1], in the assay on Plasmodium falciparum [2] and in the assay with HepG2 were 100%, 79% and 100%, respectively.
With `CC(O)CNc1nc2ccccc2n1CC(=O)Nc1cccc(C(=O)Nc2cccc(C(F)(F)F)c2)c1` (stereo not drawn), the Inhibition with Plasmodium falciparum [1] was 99%; with Plasmodium falciparum [2] it was 95%; in the assay with HepG2 it was 2%.
On the same counts, the results for `NC(=O)c1cccc(C(=O)Nc2cccc(-c3cccc(-c4nc5cc(F)ccc5[nH]4)c3)c2)c1` are 100%, 73% and 47%.
On the same counts, the results for `CN1CC(c2ccccc2)c2cc(O)c(CN3CCCCC3)cc2CC1Cc1ccccc1.Cl` (stereo not drawn) are 99%, 99% and 0%.
As for `COc1cccc2cc(C(=O)N[C@@H](CC(C)C)C(=O)Nc3cc(F)ccc3Br)oc12`, the Inhibition is recorded as 87% with Plasmodium falciparum [1], 45% in the assay on Plasmodium falciparum [2] and 7% in the assay with HepG2.
`CN1CCN(c2ccc(-c3cccc(NC(=O)c4cccc([N+](=O)[O-])c4)c3)nn2)CC1`: the Inhibition turned out to be 99% in the assay on Plasmodium falciparum [1], 35% in the assay with Plasmodium falciparum [2] and 21% in the assay on HepG2.
On the same counts, the results for `Clc1ccc(CNc2ccnc(NCc3cccnc3N3CCCC3)n2)c(Cl)c1` are 85%, 53% and 37%.

As a reminder, the Inhibition is how much of the control response was suppressed. Higher therefore signals a response far below the control.
